The text below walks through data of PubChem BioAssay (NCI).

Some test systems named below: SR leukemia; RPMI-8226 leukemia; OVCAR-8 ovarian; OVCAR-5 ovarian; OVCAR-4 ovarian; SK-OV-3 ovarian; OVCAR-3 ovarian; NCI/ADR-RES ovarian; HS 578T breast; IGROV1 ovarian.
What all share (test): NCI-60 one-dose screen, 48 h (100 = growth as untreated, 0 = no growth, -100 = all killed)
Conditions in all cases: 10 µM unless noted

Structures are written as SMILES. The panel holds about 83,000 compounds, 20% with a hit somewhere; the sample as a whole holds those more often.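 Note: values are percent growth. 100 is the growth of untreated cells, values between 100 and 0 indicate rising inhibition; between -100 and 0 indicates cell death.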 Unmarked numbers belong to inactive results. Active and inactive are the calls of the source. Rule for the calls: active = growth percent below 10; inactive = the rest.

Regarding `COc1cccc(/C=C/c2c(C(=O)O)cccc2[N+](=O)[O-])c1OC`, the growth was 103% in the experiment on SR leukemia; 107% in the experiment on RPMI-8226 leukemia; 110% in the experiment on OVCAR-8 ovarian; 103% with OVCAR-5 ovarian; 113% with OVCAR-4 ovarian; 88.2% with SK-OV-3 ovarian. Further, the values for the growth with OVCAR-3 ovarian and in the experiment on NCI/ADR-RES ovarian were 102% and 109%, respectively.
Regarding `COc1ccc(/C=C(\C#N)c2ccc([N+](=O)[O-])cc2)c2ccccc12`, the growth with SR leukemia was 31%; with RPMI-8226 leukemia it was 82.8%; with OVCAR-8 ovarian it was 15.8%; with OVCAR-5 ovarian it was 92.8%; with OVCAR-4 ovarian it was 2.84% (active); in the experiment on SK-OV-3 ovarian, 5.28% (active). The growth is 62.6% in the experiment on OVCAR-3 ovarian, 26.2% in the experiment with HS 578T breast and 50% in the experiment with NCI/ADR-RES ovarian.
As for `CC(=O)Nc1nc(C(=O)N2N=C(C)/C(=C/c3ccc(Cl)cc3)C2=O)cs1`, the growth in the experiment on SR leukemia is 88.1%; with RPMI-8226 leukemia, 103%; in the experiment on OVCAR-8 ovarian, 103%; in the experiment with OVCAR-5 ovarian it was 110%; in the experiment with OVCAR-4 ovarian, 112%; in the experiment on SK-OV-3 ovarian it was 108%. The growth was 114% with HS 578T breast and 109% in the experiment with NCI/ADR-RES ovarian.
With `COc1cccc2cc(-c3cc4ccccc4[nH]3)/c(=N/C(=S)Nc3ccccc3)oc12`, the growth was 104% in the experiment on SR leukemia; 131% with RPMI-8226 leukemia; 66.2% in the experiment with OVCAR-8 ovarian; 89.6% in the experiment on OVCAR-5 ovarian; 40.7% in the experiment on OVCAR-4 ovarian; 58.1% in the experiment on IGROV1 ovarian. In addition, the figures for the growth in the experiment with OVCAR-3 ovarian, in the experiment on HS 578T breast and in the experiment with NCI/ADR-RES ovarian were 80.5%, 25.1% and 51.4%, respectively.
Consider `O=C1NCC(c2cc3ccccc3[nH]c2=O)Nc2ccccc21` (stereo unspecified), for which the growth with SR leukemia was 100%; with RPMI-8226 leukemia it was 106%; with OVCAR-8 ovarian it was 103%; with OVCAR-5 ovarian, 91.2%; with OVCAR-4 ovarian, 104%; in the experiment with SK-OV-3 ovarian, 89.9%. The growth in the experiment with OVCAR-3 ovarian is 111%; with HS 578T breast, 99.4%; with NCI/ADR-RES ovarian it was 111%.
`COc1ccc(C2CC(=O)Nc3c2c(C)nn3-c2nc3ccccc3[nH]2)cc1OC` (stereo unspecified): the growth is 32.8% in the experiment on SR leukemia; 85.4% with RPMI-8226 leukemia; 62% in the experiment with OVCAR-8 ovarian; 111% in the experiment with OVCAR-5 ovarian; 62% with OVCAR-4 ovarian; 17.7% in the experiment with SK-OV-3 ovarian. In addition, the growth was 83.2% in the experiment with OVCAR-3 ovarian and 77.7% in the experiment on NCI/ADR-RES ovarian.
`CCN1C(=O)N(CC)C2C1NN=c1s/c(=C\c3ccccn3)c(=O)n12` (stereo unspecified): the growth in the experiment with SR leukemia is 5.28% (active); with RPMI-8226 leukemia it was 22.5%; in the experiment with OVCAR-8 ovarian, 31.2%; with OVCAR-5 ovarian it was 58.9%; in the experiment with OVCAR-4 ovarian, 50.2%; with IGROV1 ovarian, 43.7%. For the same compound, the figures for the growth in the experiment with OVCAR-3 ovarian, in the experiment on HS 578T breast and with NCI/ADR-RES ovarian were 2.57% (active), 7.13% (active) and 2.1% (active), respectively.
For the compound `O=C(CCCn1c(=O)c2sc3ccccc3c2n2nnc(-c3ccccc3)c12)NCCc1cnc[nH]1`, the growth with SR leukemia is 84.2%; in the experiment on RPMI-8226 leukemia, 62.5%; with OVCAR-8 ovarian, -28.5% (active); in the experiment with OVCAR-5 ovarian, -78.9% (active); in the experiment with OVCAR-4 ovarian, -54.5% (active); in the experiment on SK-OV-3 ovarian, 75.3%. Further, the growth with OVCAR-3 ovarian is -47.6% (active); in the experiment on HS 578T breast, 90.6%; with NCI/ADR-RES ovarian, 36.1%.
Consider `Cc1oc2nc[nH]c(=O)c2c1C(=O)/C=C/c1ccc(Cl)cc1Cl`, for which the growth in the experiment with SR leukemia is 33%; with RPMI-8226 leukemia, 28.4%; in the experiment with OVCAR-8 ovarian, 45.4%; in the experiment with OVCAR-5 ovarian it was 134%; with OVCAR-4 ovarian it was 68.6%; in the experiment on IGROV1 ovarian, 89.2%. The growth with OVCAR-3 ovarian is 48.6%; in the experiment on HS 578T breast it was 102%; in the experiment on NCI/ADR-RES ovarian, 43%.
In the case of `COc1ccc(/C=C2\Oc3cc(OCCN4CCCC4)ccc3C2=O)c(OC)c1`, the growth is 19.6% with SR leukemia; 33.9% in the experiment on RPMI-8226 leukemia; 96.2% in the experiment on OVCAR-8 ovarian; 90.3% in the experiment on OVCAR-5 ovarian; 97.6% with OVCAR-4 ovarian; 110% with SK-OV-3 ovarian. Besides, the growth in the experiment with OVCAR-3 ovarian was 93.8%; in the experiment on HS 578T breast, 98.5%; in the experiment on NCI/ADR-RES ovarian, 91.9%.
Take `CC(=O)Nc1ccc(S(=O)(=O)NC(CCC(=O)Nc2ccc(Cl)cc2)C(=O)O)cc1` (stereo unspecified): the growth in the experiment with SR leukemia is 77.9%; in the experiment on RPMI-8226 leukemia it was 99.1%; with OVCAR-8 ovarian, 97.4%; in the experiment on OVCAR-5 ovarian, 77.7%; in the experiment on OVCAR-4 ovarian it was 94%; in the experiment with SK-OV-3 ovarian it was 93.7%. Also, the growth is 107% in the experiment on OVCAR-3 ovarian, 98.4% in the experiment on HS 578T breast and 100% in the experiment with NCI/ADR-RES ovarian.
Take `COc1ccc(NC(=O)/N=c2\oc3c(OC)cccc3cc2-c2cc3ccccc3[nH]2)cc1`: the growth is 107% in the experiment with SR leukemia; 173% in the experiment with RPMI-8226 leukemia; 49.1% with OVCAR-8 ovarian; 88.3% with OVCAR-5 ovarian; 69.8% in the experiment with OVCAR-4 ovarian; 50% with IGROV1 ovarian. The growth in the experiment on OVCAR-3 ovarian was 64.4%; in the experiment with HS 578T breast it was 7.84% (active); in the experiment on NCI/ADR-RES ovarian it was 57.7%.
With `COc1cc2oc(-c3cccc(NC(=O)Nc4ccc5c(c4)OCO5)c3)cc(=O)c2c(OC)c1OC`, the growth is 33.3% with SR leukemia; -1.59% (active) with RPMI-8226 leukemia; 44.3% with OVCAR-8 ovarian; 118% in the experiment on OVCAR-5 ovarian; 69.1% in the experiment on OVCAR-4 ovarian; 62.5% with IGROV1 ovarian. The values for the growth in the experiment on OVCAR-3 ovarian, with HS 578T breast and in the experiment on NCI/ADR-RES ovarian were 56%, 59.4% and 57.6%, respectively.
In the case of `O=C(Nc1ccc(Br)c(Cl)c1)c1cc(F)ccc1O`, the growth in the experiment with SR leukemia was 0.366% (active); with RPMI-8226 leukemia it was -16.1% (active); in the experiment on OVCAR-8 ovarian it was 6.78% (active); in the experiment on OVCAR-5 ovarian it was 24.4%; in the experiment with OVCAR-4 ovarian, 12.4%; in the experiment with SK-OV-3 ovarian, 3.58% (active). The growth with OVCAR-3 ovarian was 12.1%; in the experiment on HS 578T breast it was 17.4%; in the experiment with NCI/ADR-RES ovarian, 6.11% (active).
`O=C(N/N=C/c1c(Cl)cccc1Cl)c1ccccc1Nc1ccnc(C(F)(F)F)c1`: the growth in the experiment with SR leukemia was 103%; with RPMI-8226 leukemia it was 89.7%; in the experiment with OVCAR-8 ovarian, 64.8%; in the experiment on OVCAR-5 ovarian it was 97.8%; in the experiment on OVCAR-4 ovarian, 63.9%; with SK-OV-3 ovarian, 76.9%. Further, the results for the growth with OVCAR-3 ovarian and with NCI/ADR-RES ovarian were 110% and 67.6%, respectively.
